# Compounds with a hit are over-represented: about 2.8% of the library has one in this group of screens.
# PP5 primary = inhibitors of human protein phosphatase 5 (PP5); purified PP5c, OMFP substrate fluorescence; 0.18% of 320,000 active; inhibition, % at 6.7 µM; P53041;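 active = inhibition above the campaign's mean inhibition across all tested compounds plus 3 SD, cut at about 9.5% in these data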;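 also: 0% = DMSO only and 100% = 100 µM cantharidin control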
# Target sequence (P53041 whole entry, looked up): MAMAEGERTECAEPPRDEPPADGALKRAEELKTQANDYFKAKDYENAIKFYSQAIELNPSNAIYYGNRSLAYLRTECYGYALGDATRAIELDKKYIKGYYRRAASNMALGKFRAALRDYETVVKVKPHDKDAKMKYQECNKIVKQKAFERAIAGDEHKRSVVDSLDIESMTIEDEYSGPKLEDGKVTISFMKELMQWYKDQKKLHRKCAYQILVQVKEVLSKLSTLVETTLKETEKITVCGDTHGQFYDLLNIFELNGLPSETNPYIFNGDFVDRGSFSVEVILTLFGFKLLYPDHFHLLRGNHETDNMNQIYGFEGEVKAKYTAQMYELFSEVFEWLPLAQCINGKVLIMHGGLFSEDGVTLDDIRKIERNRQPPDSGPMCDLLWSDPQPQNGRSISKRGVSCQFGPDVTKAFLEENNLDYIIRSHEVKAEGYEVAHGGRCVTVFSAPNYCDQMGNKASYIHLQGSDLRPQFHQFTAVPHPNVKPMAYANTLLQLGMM
# GASC-1 inh = human JMJD2C demethylase inhibition; 0.069% of 330,000 active; GST-JMJD2C(1-420) H3K9me3 demethylation, DELFIA europium; inhibition, % at 2.35 µM; Q9H3R0;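 active = more than half of a compound's replicate wells show inhibition beyond 50%, single wells judged on their own value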;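 also: signal counts dimethyl H3K9 product captured on neutravidin plate; 0% = median of DMSO wells and 100% = 0.3 times that DMSO median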
# Rev-erbA mod = modulates human Rev-erb alpha binding to DNA; Rev-erbα–FITC-DNA binding, fluorescence polarization, 90 min; activity, % at 10 µM; 0.79% of 370,000 active;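 active = activity above about 14%, limit read from the data; passing the limit was not always enough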;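 also: 0% = DMSO wells with 35 nM protein and 100% = DMSO wells with 750 nM protein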
# PP1 counter = counter-screen for PP5 inhibitors: inhibitors of human PP1-alpha | P62136 | purified PP1alpha, OMFP fluorescence | inhibition, % at 6.7 µM | 0.9% of 320,000 active;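 active = inhibition above the mean inhibition of all tested compounds plus 3 SD, computed separately for each screening campaign, cut at about 15% in these data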
# PG9 binder = binds the HIV-1 gp120 antibody PG9. inhibition, % at 6.7 µM. TR-FRET gp120-PG9 antibody binding. 0.43% of 360,000 active; in the data active = inhibition above about 8.5%
# proKLK7 act = activates the human kallikrein-7 zymogen. purified proKLK7, EDANS-DABCYL substrate fluorescence; 100% is mature enzyme control, 0% vehicle. activation, % at 7 µM. 0.9% of 370,000 active;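 active = activation above the mean of all tested compounds plus 3 SD, computed per campaign excluding outliers beyond control limits, cut at about 13% in these data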
# proKLK7 act conf = proKLK7 activation, confirmation. activation, % at 7 µM. AID 686949. purified proKLK7, EDANS-DABCYL substrate fluorescence; scaled: vehicle 0, mature enzyme 100. shares compounds with proKLK7 act. 68% of 3,200 active;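 active = activation, as change over the incubation, above the mean of all tested compounds plus 3 SD, cut at about 13% in these data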
# EDANS-DABCYL int = optically interferes with EDANS-DABCYL signal, flagging KLK7 hits; shares compounds with proKLK7 act; EDANS-DABCYL substrate fluorescence interference, no enzyme, 4 h; solvent 0%, active enzyme control 100%; activation, % at 7 µM; 80% of 3,200 active; AID 686952;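 active = activation above the all-compound mean plus 3 SD, ignoring values outside control-based bounds, cut at about 4.8% in these data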;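 also: value is the 4 h activation minus the activation read at time zero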
# An asterisk follows results filed as active; / = no result shown; ! = repeats disagree.
SMILES,PP5 primary,GASC-1 inh,Rev-erbA mod,PP1 counter,PG9 binder,proKLK7 act,proKLK7 act conf,EDANS-DABCYL int
CCCCCCCCCCCCCCCCCC(=O)OCC(O)[C@H]1OC[C@H](O)[C@H]1O (some centres undefined),/,/,1,/,/,/,/,/
COc1ccc(-n2nc3ccc(N)cc3n2)cc1Cl,5,5,4,-1,1,53*,75*,75*
COC(=O)C1=C(C)N(C)C(=NCc2ccc3c(c2)OCO3)NC1c1cccc(Cl)c1 (centres undefined),/,/,-7,/,-2,0,/,/
CCn1c(NC(=O)c2ccc(F)cc2)c2ccccc2nc1=O,0,2,5,-3,-1,0,/,/
CCCC(=O)NC(c1ccco1)c1cc(Cl)c2cccnc2c1O (centres undefined),2,-12,-10,7,0,-1,/,/
COc1ccc(C(=O)N/N=C/c2ccc3cccc(OCc4ccccc4)c3n2)cc1,3,-16,-2,9,4,-427,/,/
COc1ccc(OC)c(/C=N/NC(=O)c2cnccn2)c1,3,4,0,1,2,26*,36*,39*
CC(=O)c1cccc(NC(=O)N[C@@H](CC(C)C)C(=O)O)c1,2,7,-1,-2,2,1,/,/
CCOC(=O)c1nn(-c2ccccc2)c(C#N)c1N,-1,-3,1,0,0,25*,18*,25*
Cc1cc(NCC2CCCO2)n2c(nc3ccccc32)c1C#N (centres undefined),-2,8,1,-2,-2,16*,44*,34*
CN(C(=O)c1cnccn1)c1nnc(-c2cnccn2)s1,2,5,-5,1,0,20*,38*,42*
Cc1sc2nc3ccc(NCc4ccco4)nn3c(=O)c2c1C,4,1,0,-1,2,17*,74*,70*
Cc1cc(O)cc(=O)n1-c1ccc(Cl)c(C(F)(F)F)c1,/,/,-7,/,0,0,/,/
COc1ccc2c(c1)C1(Nc3ccccc3-c3nc4ccccc4n31)C(=O)N2 (centres undefined),4,2,6,2,-2,0,/,/
C#CCNC(=O)C[C@H]1C[C@@]2(C(=O)OC)C(=C[C@H](C(C)C)O[C@@H]2C2CC2)N(Cc2ccc(Cl)cc2Cl)C1=O,/,/,0,/,/,0,/,/
COc1ccc(-c2cc(C(=O)NN)n(-c3ccccc3)n2)cc1,-2,1,1,6,-2,0,/,/
C=CCCC(=O)N1CCC(C(=O)NCC2COc3ccccc3O2)CC1 (centres undefined),/,/,2,/,/,1,/,/
COC(=O)CC(=O)CC(NS(=O)(=O)c1ccc(C)cc1)c1ccccc1 (centres undefined),/,/,-4,/,2,0,/,/
CCNc1nc(N)c(C(=C(C#N)C#N)c2ccccc2)s1,3,12,4,-1,1,33*,139*,139*
Cn1c2ccsc2c2ncn(Cc3ccccc3F)c(=O)c21,/,-2,-6,/,2,65*,65*,62*
CN1CCCCC(NC(=O)c2cccc(C(F)(F)F)c2)C1=O (centres undefined),/,/,0,/,-1,0,/,/
CCOC(=O)C1CCN(C(=O)Nc2ccc3nc(C)c(C)nc3c2)CC1,-2,-2,5,-1,0,23*,46*,53*
COC(=O)c1ccc2c(C)c(C3(O)CCCCC3)[nH]c2c1,/,3,-4,/,-2,38*,-80,-82
CC(C)CCNC(=O)c1cc2c(=O)n3ccccc3nc2s1,0,30,0,0,-1,63*,33*,41*
CC(=O)Nc1c2c3c(cccc3n(C)c1=O)C(=O)c1ccccc1-2,0,-11,-3,1,-3,23*,23*,21*
SMILES,PP5 primary,GASC-1 inh,Rev-erbA mod,PP1 counter,PG9 binder,proKLK7 act,proKLK7 act conf,EDANS-DABCYL int
CCc1cc(=O)oc2c3c(cc(OCC(=O)NCCC(=O)O)c12)OC(C)(C)CC3,0,-2,-2,-6,2,33*,76*,82*
N#Cc1c(-c2cccnc2)cc(-c2ccccc2)nc1N,0,0,6,-3,-1,13*,14*,13*
O=C(O)c1cccnc1SC1CC(=O)N(c2cccc(C(F)(F)F)c2)C1=O (centres undefined),-2,3,-5,-4,4,0,/,/
CCc1cc(=O)oc2c3c(cc(OCC(=O)NCCCOC)c12)OC(C)(C)CC3,-1,2,-4,0,1,19*,30*,29*
CC(CCN1CCC(C(O)(c2ccccc2)c2ccccc2)CC1)Oc1cccc(Cl)c1 (centres undefined),/,/,7,/,/,1,/,/
CNC(=O)/C(C#N)=C/c1c(N2CCN(c3cccc(Cl)c3)CC2)nc2c(C)cccn2c1=O,1,-2,-2,-1,-1,1,/,/
O=C(OCCCN1CCC2(CCCCC2)C1=O)c1ccccc1,/,/,4,/,/,0,/,/
COc1ccc(OC)c(/C=C/C(=O)OCC(=O)NCc2cccs2)c1,1,-1,-1,-1,0,15*,9,21*
COc1cccc(-c2nc3ccccc3s2)c1O,3,8,-4,0,-1,25*,-3,-4
COc1ccc(-n2c(SCC(=O)Nc3ccc(Oc4ccccc4)cc3)nnc2-c2ccco2)cc1,/,/,-1,/,/,0,/,/
O=C(OCC(=O)N1CCN(C(=O)c2ccco2)CC1)c1ccccc1NCCO,-2,5,1,1,2,22*,31*,31*
Fc1ccc(-c2n[nH]c(=S)n2-c2ccc3c(c2)OCCO3)cc1,-2,-6,-5,2,5,0,/,/
CC(=O)Oc1ccc2c(=O)c(-c3ccccc3)c(C)oc2c1,3,-1,-3,11,1,121*,446*,384*
CN(C(=O)c1cccnc1)c1nnc(-c2ccccn2)s1,0,3,7,-2,-3,73*,39*,37*
CN(C)CCCNS(=O)(=O)c1ccc(N2CCC(c3ccc(Cl)cc3)=N2)cc1,2,8,-13,1,0,24*,66*,62*

# From PubChem BioAssay
